These results are taken from article PMC11062922 (Nature Chemical Biology, 2023).

Read-outs that look alike come from different tables or passages of the source.

What all share (parameters): species or system human, MV4-11 + K-562 + COLO205 + SK-N-BE2 + OVCAR-8
For test [1], the system named is AGK. The conditions noted are these: read-out: apparent Kd; compound concentrations: 100 nM and 1000 nM (sheet 'Samples'), CATDS: 7.7586701088880605E-2; n = 1.
The subject of test [2] is CSNK1D. The conditions noted are these: read-out: apparent Kd; compound concentrations: 100 nM and 1000 nM (sheet 'Samples'), CATDS: 0.14002934621816099; n = 1.
The subject of test [3] is CSNK1E. Particulars: read-out: apparent Kd; compound concentrations: 100 nM and 1000 nM (sheet 'Samples'), CATDS: 9.5278515441506895E-2; n = 1.
For test [4], the system named is JAK2. Particulars: read-out: apparent Kd, n = 1.
Test [5] deals with MAPK14. The conditions noted are these: read-out: apparent Kd, n = 1.
Test [6] concerns MAPK9. The conditions noted are these: read-out: apparent Kd, compound concentrations: 100 nM and 1000 nM (sheet 'Samples'), n = 1.
The subject of test [7] is MAPKAPK2. The conditions noted are these: read-out: apparent Kd, compound concentrations: 100 nM and 1000 nM (sheet 'Samples'), n = 1.
Test [8] concerns PKN3. Particulars: read-out: apparent Kd; compound concentrations: 100 nM and 1000 nM (sheet 'Samples'), CATDS: 8.9898852115076394E-2; n = 1.
Test [9] relates to PRKD2. Particulars: read-out: apparent Kd; compound concentrations: 100 nM and 1000 nM (sheet 'Samples'), CATDS: 9.5055877721236803E-2; n = 1.
Test [10] relates to PRKD3. The conditions noted are these: read-out: apparent Kd; compound concentrations: 100 nM and 1000 nM (sheet 'Samples'), CATDS: 9.9429548898697998E-2; n = 1.
Test [11] has as its system ADRBK1. The conditions noted are these: read-out: apparent Kd, compound concentrations: 100 nM and 1000 nM (sheet 'Samples'), n = 1.
Test [12] relates to PRKACG. Particulars: read-out: apparent Kd; compound concentrations: 100 nM and 1000 nM (sheet 'Samples'), CATDS: 0.40146810270516797; n = 1.
Test [13] deals with AKT1. The conditions noted are these: read-out: apparent Kd, n = 1.
In test [14] the test system is AKT2. The conditions noted are these: read-out: apparent Kd, n = 1.
For test [15], the system named is HCK. The conditions noted are these: read-out: apparent Kd; compound concentrations:100 nM and 1000 nM (sheet 'Samples'); n = 1.
Test [16] relates to MAP2K2. Particulars: read-out: apparent Kd; compound concentrations:100 nM and 1000 nM (sheet 'Samples'); n = 1.
The subject of test [17] is NQO1. Particulars: read-out: apparent Kd; compound concentrations:100 nM and 1000 nM (sheet 'Samples'); n = 1.
In test [18] the test system is RET. Particulars: read-out: apparent Kd; compound concentrations:100 nM and 1000 nM (sheet 'Samples'); n = 1.
Test [19] deals with TP53RK. Particulars: read-out: apparent Kd; compound concentrations:100 nM and 1000 nM (sheet 'Samples'); n = 1.
Test [20] deals with YES1. Particulars: read-out: apparent Kd; compound concentrations:100 nM and 1000 nM (sheet 'Samples'); n = 1.
In test [21] the test system is AGPS. The conditions noted are these: read-out: apparent Kd; compound concentrations:100 nM and 1000 nM (sheet 'Samples'); n = 1.
Test [22] relates to COX5A. Particulars: read-out: apparent Kd; compound concentrations:100 nM and 1000 nM (sheet 'Samples'); n = 1.
The subject of test [23] is TGFBR1. Particulars: read-out: apparent Kd; compound concentrations:100 nM and 1000 nM (sheet 'Samples'); n = 1.
Test [24] relates to CDK10. Particulars: read-out: apparent Kd; compound concentrations: 100 nM and 1000 nM (sheet 'Samples'), CATDS: 0.51704029448555699; n = 1.
Test [25] deals with CDK6. The conditions noted are these: read-out: apparent Kd; compound concentrations: 100 nM and 1000 nM (sheet 'Samples'), CATDS: 0.20931890266427899; n = 1.
For test [26], the system named is CDK16. Particulars: read-out: apparent Kd; compound concentrations:100 nM and 1000 nM (sheet 'Samples'); n = 1.
For test [27], the system named is CDK17. The conditions noted are these: read-out: apparent Kd; compound concentrations:100 nM and 1000 nM (sheet 'Samples'); n = 1.
Test [28] has as its system CDKL5. Particulars: read-out: apparent Kd; compound concentrations:100 nM and 1000 nM (sheet 'Samples'); n = 1.
Test [29] has as its system T1, DJA1.
T1 construct: gene DNAJA1
The conditions noted are these: read-out: apparent Kd; compound concentrations:100 nM and 1000 nM (sheet 'Samples'); n = 1.

Test [30] deals with GSK3A. Particulars: read-out: apparent Kd; compound concentrations:100 nM and 1000 nM (sheet 'Samples'); n = 1.
Test [31] has as its system GSK3B. Particulars: read-out: apparent Kd; compound concentrations:100 nM and 1000 nM (sheet 'Samples'); n = 1.
For test [32], the system named is PIK3CA. The conditions noted are these: read-out: apparent Kd; compound concentrations:100 nM and 1000 nM (sheet 'Samples'); n = 1.
For test [33], the system named is PIK3CD. Particulars: read-out: apparent Kd; compound concentrations:100 nM and 1000 nM (sheet 'Samples'); n = 1.
Test [34] relates to RPS6KA6. Particulars: read-out: apparent Kd; compound concentrations:100 nM and 1000 nM (sheet 'Samples'); n = 1.
Where [35] appears, read: compound concentrations:100 nM and 1000 nM (sheet 'Samples').

In the case of `OCCn1c(-c2ccncc2)c(-c2ccc(F)cc2)c2ncccc21` [RO1155798-000], the potency estimated from few doses in [1] was 2000 nM; in [2] it was 582 nM; in test [3], 1190 nM; in test [4] (compound concentrations: 100 nM and 1000 nM (sheet 'Samples'), CATDS: 0.169567440751725) it was 432 nM; in test [5] (compound concentrations: 100 nM and 1000 nM (sheet 'Samples'), CATDS: 0.109512285169825) it was 897 nM; in test [6] (CATDS: 8.7291809991309394E-2), 1460 nM. Besides, the potency estimated from few doses was 1410 nM in [7] (CATDS: 8.8585007822458595E-2), 1360 nM in [8], 1200 nM in [9] and 1090 nM in test [10].

In the case of `COC(=O)c1c(-c2ccccc2)c2cc(OC)ccc2c(=O)n1Cc1ccccc1` [TPKI-97], the potency estimated from few doses in test [11] (CATDS: 0.31449304008803602) is 1400 nM; in test [6] (CATDS: 0.30035248026311001) it was 1550 nM; in test [12] it was 872 nM.

As to `C=CC(=O)Nc1cc(-c2nn(C3CCC(N4CCN(C(C)=O)CC4)CC3)c3ncnc(N)c23)ccc1Oc1ccccc1` (centres unmarked) [TX-85-1], the potency estimated from few doses in [13] (setting [35]) was 2280 nM; in test [14] (setting [35]), 2250 nM; in test [15], 799 nM; in test [16] it was 1550 nM; in [17] it was 1480 nM; in test [18] it was 712 nM. For the same molecule, the results for the potency estimated from few doses in [19] and in [20] were 1620 nM and 918 nM, respectively.

With `Cl.Cn1c(=O)c(Oc2ccc(F)cc2F)cc2cnc(NCC(C)(C)O)nc21` [RO3308967-001], the potency estimated from few doses in test [11] (CATDS: 0.168792750193444) is 1780 nM; in [5] (compound concentrations: 100 nM and 1000 nM (sheet 'Samples'), CATDS: 0.54620788714076096) it was 44 nM; in test [6] (CATDS: 0.17242966969454199), 1600 nM; in test [7] (CATDS: 0.40894707261739799), 76.7 nM.

As for `Fc1ccc(-c2cc(-c3c[nH]nc3-c3ccccn3)ccn2)cc1` [GW680975X], the results for the potency estimated from few doses in test [21], in [22] and in [23] were 1790 nM, 132 nM and 960 nM, respectively.

As to `Cc1cc(Cl)cc2c1NC(=O)C2=NNc1ccc(S(N)(=O)=O)cc1` [GW279320X], the potency estimated from few doses in test [13] (compound concentrations: 100 nM and 1000 nM (sheet 'Samples'), CATDS: 0.213173393679812) is 1720 nM; in test [14] (compound concentrations: 100 nM and 1000 nM (sheet 'Samples'), CATDS: 0.21750959040308801) it was 1630 nM; in test [24], 316 nM; in [25], 1810 nM.

With `CN1CCC(C(=O)Nc2n[nH]c3nnc(-c4ccccc4)cc23)CC1.Cl` [SB-678557-A], the potency estimated from few doses was 2390 nM in [14] (setting [35]); 1070 nM in test [26]; 1910 nM in [27]; 75.2 nM in [28]; 1840 nM in test [29]; 3.32 nM in test [30]. For the same molecule, the potency estimated from few doses in [31] was 8.23 nM; in [4] (setting [35]) it was 721 nM; in [5] (setting [35]), 1690 nM; in test [32], 183 nM; in test [33] it was 173 nM; in test [34], 1150 nM.
